The nature of assay [1]: BSK_3C_SRB: Viability Assessment in the BioMAP Diversity Plus: 3C Assay (AID 2283023).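 Further: cells read 24 h after compound dosing; fitted both ways against DMSO so a hit may be signal rise or drop.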 The following applies: primary human endothelial cells (HUVEC). Put shortly: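 HUVEC, 24 h post-dose; 10% TCA fix, 0.1% SRB stain, A560 nm. Bidirectional curve fit vs DMSO negative control.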
Read-out in assay [2]: Matrix Metallopeptidase 1 (MMP1), MMP1 (gene 4312)
Description: BSK_BE3C_MMP1: BioMAP Diversity Plus: BE3C Assay for Matrix Metallopeptidase 1 (MMP1) Biomarker Activity (AID 2283024). Conditions: primary human bronchial epithelial cells; actives raise or lower the signal. Put shortly:
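In this multiplexed primary-cell system, human bronchial epithelium received chemicals for 24 h before an ELISA for MMP1. Values reflect bidirectional fits normalised to the DMSO baseline.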

Assay [3] is described as follows: BSK_3C_Vis: BioMAP Diversity Plus: 3C Assay for Morphology Visualization (AID 2283025).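 Further: fitted both ways so gain or loss versus DMSO counts.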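 On AC50: light microscopy image of cell morphology used as background control.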 Conditions: primary human endothelial cells (HUVEC). An outline of the steps:
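Light-microscopy morphology readout, 24 h exposure, human primary umbilical vein endothelium; analysed relative to DMSO with bidirectional fitting.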

Read-out in assay [4]: Pselectin, SELP (gene 6403)
Description: BSK_4H_Pselectin: BioMAP Diversity Plus: 4H Assay for Pselectin Biomarker Activity (AID 2283026). The following applies: primary human endothelial cells (HUVEC); actives raise or lower the signal. An outline of the steps: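 Bidirectional fits against DMSO gave the endpoint. Cells: primary human umbilical vein endothelium, chemical-treated for 24 h before ELISA detection of P-selectin.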

Assay [5] is described as follows: BSK_4H_SRB: Viability Assessment in the BioMAP Diversity Plus: 4H Assay (AID 2283027).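 Further: cells exposed to compound for 24 h before staining.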 The following applies: primary human endothelial cells (HUVEC). Put shortly:
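HUVEC, 24 h post-dose; 10% TCA fix, 0.1% SRB stain, A560 nm. Total protein = overt cytotoxicity, parallel to biomarker read. Bidirectional fit vs DMSO baseline.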

The nature of assay [6]: BSK_BE3C_SRB: Viability Assessment in the BioMAP Diversity Plus: BE3C Assay (AID 2283028). The following applies: primary human bronchial epithelial cells. An outline of the steps:
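Primary human bronchial epithelium; chemical dosing, 24 h; 10% TCA fix, 0.1% SRB stain, A560; bidirectional fit vs DMSO baseline.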

Read-out in assay [7]: Thrombomodulin, THBD (gene 7056)
Description: BSK_3C_Thrombomodulin: BioMAP Diversity Plus: 3C Assay for Thrombomodulin Biomarker Activity (AID 2283029). The following applies: primary human endothelial cells (HUVEC); actives raise or lower the signal. An outline of the steps: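 In a multiplexed primary-cell system, human umbilical vein endothelium received chemical and was assayed 24 h later for thrombomodulin by ELISA. Parallel cultures were SRB-stained (0.1% SRB after 10% TCA fixation, read at 560 nm) to flag cytotoxicity.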

Read-out in assay [8]: Urokinase-type plasminogen activator receptor (uPAR), PLAUR (gene 5329)
Description: BSK_4H_uPAR: BioMAP Diversity Plus: 4H Assay for Urokinase-type plasminogen activator receptor (uPAR) Biomarker Activity (AID 2283030). Conditions: primary human endothelial cells (HUVEC); actives raise or lower the signal. An outline of the steps:
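HUVEC, 24 h post-dose; uPAR by ELISA; bidirectional fit vs DMSO baseline.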

Read-out in assay [9]: Vascular endothelial growth factor receptor 2 (Homo sapiens) (UniProt P35968)
Description: BSK_4H_VEGFRII: BioMAP Diversity Plus: 4H Assay for Vascular endothelial growth factor receptor 2 (VEGFR2) Biomarker Activity (AID 2283031). Conditions: primary human endothelial cells (HUVEC); actives raise or lower the signal. An outline of the steps:
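HUVEC (human primary), 4H system; 24 h post-dose; VEGFRII by ELISA; bidirectional curve fit vs DMSO baseline; gain or loss of signal scored.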

Read-out in assay [10]: Vascular cell adhesion molecule 1 (VCAM1), VCAM1 (gene 7412)
The assay can be described thus: BSK_4H_VCAM1: BioMAP Diversity Plus: 4H Assay for Vascular cell adhesion molecule 1 (VCAM1) Biomarker Activity (AID 2283033).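 On outcome: cell-surface VCAM-1 protein measured by ELISA.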 The following applies: primary human endothelial cells (HUVEC); actives raise or lower the signal. An outline of the steps: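 In this human endothelial (HUVEC) system, biomarker ELISA was run 24 h after compound addition, and total protein in parallel wells was assessed by SRB at 560 nm; DMSO served as negative control.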

Read-out in assay [11]: Interferon-gamma inducible Protein 10 (IP10), CXCL10 (gene 3627)
Description: BSK_BE3C_IP10: BioMAP Diversity Plus: BE3C Assay for Interferon-gamma inducible Protein 10 (IP10) Biomarker Activity (AID 2283034). Conditions: primary human bronchial epithelial cells; actives raise or lower the signal. Put shortly: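 BE3C cells (human bronchial epithelial, primary); 24 h exposure; ELISA for IP-10; DMSO-referenced bidirectional fit.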

Read-out in assay [12]: Monokine induced gamma interferon (MIG), CXCL9 (gene 4283)
The assay can be described thus: BSK_BE3C_MIG: BioMAP Diversity Plus: BE3C Assay for Monokine induced gamma interferon (MIG) Biomarker Activity (AID 2283035).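 On outcome: MIG protein measured by ELISA in BE3C cultures after 24 h of dosing.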 Conditions: primary human bronchial epithelial cells; actives raise or lower the signal. Put shortly:
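Dose cells (human primary bronchial epithelial), incubate 24 h, quantify MIG by ELISA, then fit concentration–response in both directions relative to DMSO control.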

Read-out in assay [13]: Transforming growth factor beta 1 (TGFb1), TGFB1 (gene 7040)
The assay can be described thus: BSK_BE3C_TGFb1: BioMAP Diversity Plus: BE3C Assay for Transforming growth factor beta 1 (TGFb1) Biomarker Activity (AID 2283036;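 further: TGF-b1 protein level measured by ELISA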). Conditions: primary human bronchial epithelial cells; actives raise or lower the signal. Put shortly:
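TGF-b1 measured via ELISA, 24 h after chemical dosing of human bronchial epithelial cells (BE3C). Overt cytotoxicity assessed in parallel by SRB (0.1%, TCA-fixed, 560 nm); analysis bidirectional relative to DMSO.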

Read-out in assay [14]: Plasminogen activator inhibitor-1 (PAI1), SERPINE1 (gene 5054)
The assay can be described thus: BSK_BE3C_PAI1: BioMAP Diversity Plus: BE3C Assay for Plasminogen activator inhibitor-1 (PAI1) Biomarker Activity (AID 2283037). Conditions: primary human bronchial epithelial cells; actives raise or lower the signal. Put shortly: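 In this multiplexed primary-cell system, bronchial epithelial cells receive test chemical and are sampled at 24 h. PAI-1 is read by ELISA, with DMSO serving as negative control for bidirectional fitting.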

Read-out in assay [15]: urokinase plasminogen activator (uPA), PLAU (gene 5328)
Description: BSK_BE3C_uPA: BioMAP Diversity Plus: BE3C Assay for urokinase plasminogen activator (uPA) Biomarker Activity (AID 2283038).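 Further: uPA protein level quantified by ELISA in cell cultures; uPA read one day after compound addition.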 The following applies: primary human bronchial epithelial cells; actives raise or lower the signal. An outline of the steps:
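ELISA read-out of uPA in human lung primary bronchial epithelial cultures, 24 h post-dosing. Gain or loss of signal fitted bidirectionally relative to DMSO baseline; cytotoxicity checked in parallel cultures via SRB total protein stain.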

Read-out in assay [16]: Interleukin-6 (IL6), IL6 (gene 3569)
Description: BSK_CASM3C_IL6: BioMAP Diversity Plus: CASM3C Assay for Interleukin-6 (IL6) Biomarker Activity for (AID 2283040). The following applies: primary human coronary artery smooth muscle cells; actives raise or lower the signal.

The target of assay [17] is human Vitamin D Receptor (VDR), VDR (gene 7421) (UniProt P11473). Description: ATG_VDR_TRANS: Attagene TRANS-FACTORIAL HepG2 Assay for human Vitamin D Receptor (VDR) (AID 2283022; active means hit-call score of the fitted dose curve at least 0.9, where 1 is the maximum). Put shortly:
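RT-PCR/capillary electrophoresis read-out of reporter mRNA induction in transiently transfected HepG2; 24 h dosing; chimeric NR-Gal4 (TRANS format); gain-of-signal fit against DMSO baseline.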

Read-out in assay [18]: Tissue plasminogen activator (tPA), PLAT (gene 5327)
The assay can be described thus: BSK_BE3C_tPA: BioMAP Diversity Plus: BE3C Assay for Tissue plasminogen activator (tPA) Biomarker Activity (AID 2283041).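 On outcome: tPA level quantified by ELISA one day after compound addition.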 Conditions: primary human bronchial epithelial cells; actives raise or lower the signal. An outline of the steps: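 Using human lung primary bronchial epithelial cells, tPA was measured by ELISA 24 h after dosing; data fitted relative to DMSO.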

Read-out in assay [19]: Human Leukocyte Antigen - DR isotype (HLADR), HLA-DRA (gene 3122)
Description: BSK_BE3C_HLADR: BioMAP Diversity Plus: BE3C Assay for Human Leukocyte Antigen - DR isotype (HLADR) Biomarker Activity (AID 2283032). Conditions: primary human bronchial epithelial cells; actives raise or lower the signal. Put shortly: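 BioMAP BE3C format: human bronchial epithelium, 24 h compound treatment, ELISA detection of HLA-DR, with bidirectional analysis relative to DMSO.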

Read-out in assay [20]: Urokinase-type plasminogen activator receptor (uPAR), PLAUR (gene 5329)
The assay can be described thus: BSK_BE3C_uPAR: BioMAP Diversity Plus: BE3C Assay for Urokinase-type plasminogen activator receptor (uPAR) Biomarker Activity (AID 2283039).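 Further: uPAR protein level measured by ELISA on the cells; cells exposed to compound for one day before measurement.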 Conditions: primary human bronchial epithelial cells; actives raise or lower the signal. An outline of the steps: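 Chemically treated human bronchial epithelial cells (lung primary) are assayed for uPAR by ELISA after 24 h, with data fitted in both directions using DMSO as negative control.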

Results filed as inconclusive are left out. Activity calls are given as the source filed them. How the source made its calls, unless noted: active means hit-call score of the fitted dose curve at least 0.9, where 1 is the maximum; inactive means score below 0.9.

Chain of human Vitamin D Receptor (VDR), VDR (gene 7421) (P11473 whole entry, looked up, the tested form may be a part): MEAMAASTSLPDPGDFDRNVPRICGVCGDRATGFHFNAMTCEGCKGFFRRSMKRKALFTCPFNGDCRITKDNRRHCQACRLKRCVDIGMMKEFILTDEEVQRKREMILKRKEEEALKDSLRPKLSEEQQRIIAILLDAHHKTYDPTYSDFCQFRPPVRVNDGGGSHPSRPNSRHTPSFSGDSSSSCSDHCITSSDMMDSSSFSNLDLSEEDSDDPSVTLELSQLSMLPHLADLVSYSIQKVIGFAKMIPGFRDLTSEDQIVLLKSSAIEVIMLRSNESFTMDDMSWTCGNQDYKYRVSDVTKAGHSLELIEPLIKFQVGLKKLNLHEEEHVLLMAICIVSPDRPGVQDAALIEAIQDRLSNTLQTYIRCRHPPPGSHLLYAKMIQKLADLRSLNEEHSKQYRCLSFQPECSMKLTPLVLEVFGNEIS

In general, AC50 refers to the concentration at which the activity in the assay is half-maximal. As for `O=C1c2ccccc2C(=O)N1CCc1noc(-c2ccc(CN3CCCCCC3)s2)n1`, the outcome in [1], in assay [2], in [3], in [5], in [6] and in [7] was inactive. In addition, the outcome in [9], in [10], in assay [11], in assay [12], in [13] and in assay [14] was inactive. Further, the result in [15] and in assay [16] was inactive. Also, the AC50 is 17.8 µM (active) in [4] and 22.8 µM (active) in assay [8].
For the compound `OC12N=C(c3ccccc3)SC1Cc1cc(Cl)ccc12` (configuration not stated), the outcome in assay [17], in assay [3], in [4], in assay [5], in assay [6] and in assay [7] was inactive. For the same compound, the result in assay [8], in assay [9], in [11], in assay [12], in assay [13] and in [14] was inactive. The outcome in [15] and in assay [16] was inactive. The concentration at half-maximal activity (AC50) in assay [1] is 28.1 µM (active); in assay [2], 15.3 µM (active); in assay [10] it was 20 µM (active).
As to `O=C(OCCCCCCOC(=O)c1ccccc1)c1ccccc1`, the compound was classed as inactive in assay [17], in assay [1], in assay [2], in assay [3], in assay [4] and in assay [5]. Further, the result in assay [6], in assay [7], in assay [8], in [9], in assay [10] and in assay [11] was inactive. In addition, the result in assay [12], in [13], in [14], in [15] and in [16] was inactive.
Consider `O=C(O)Cc1cc(I)c(Oc2ccc(O)c(I)c2)c(I)c1`, for which the call in assay [17], in assay [1], in assay [4], in assay [5], in assay [6] and in assay [7] was inactive. For the same compound, the result in [9], in assay [13] and in assay [15] was inactive. Besides, the AC50 was 6.29 µM (active) in assay [2]; 14.5 µM (active) in [3]; 23.3 µM (active) in assay [8]; 18.7 µM (active) in assay [10]; 10.3 µM (active) in assay [11]; 33.9 µM (active) in assay [12]. Moreover, the values for the AC50 in assay [14], in assay [16] and in assay [18] were 15.2 µM (active), 29.6 µM (active) and 15.9 µM (active), respectively.
Turning to `COCC(C)OCC(C)OCC(C)O` (configuration not stated), the outcome in [1], in assay [2], in assay [3], in [4], in [5] and in assay [6] was inactive. For the same compound, the result in [7], in assay [8], in assay [9], in assay [19], in assay [10] and in assay [11] was inactive. For the same compound, the outcome in assay [12], in assay [13], in [14], in assay [15], in assay [16] and in assay [18] was inactive.
With `O=C(O)c1ccccc1C(=O)OCc1ccccc1`, the result in [1], in [2], in [3], in assay [4], in assay [5] and in assay [6] was inactive. For the same compound, the result in assay [7], in assay [8], in [9], in [10], in [11] and in [12] was inactive. The result in [13], in assay [14], in assay [15], in assay [20], in assay [16] and in assay [18] was inactive.
With `Oc1ccc2ccccc2c1`, the call in [17], in assay [1], in assay [2], in assay [3], in assay [4] and in [5] was inactive. Besides, the outcome in assay [6], in assay [7], in [8], in assay [9], in assay [10] and in [12] was inactive. For the same compound, the result in assay [13], in [14], in assay [15] and in assay [18] was inactive. In addition, the results for the AC50 in assay [11] and in assay [16] were 32.5 µM (active) and 20 µM (active), respectively.
